Reference: PubChem BioAssay AID1159580 (chemical genetic matrix, 2015)
Where “and” joins values, the source holds several entries; their conditions need not be identical. Equal values may be shown once. The whole screen tested about 5,500 compounds, of which about 2,000 (36%) were called active. Another 18% or so got no clear call; they are omitted. Cut-off read from the data, not from the text of the source: active = normalized growth mostly below about 0.91 (no sharp cut-off); inconclusive = no clear call, values can overlap the other calls; inactive = mostly above about 0.92. The list shows a part of the results.

Test: chemical genetic growth profiling, strain panel (AID 1159580);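 note: tested at 20 µM; growth read once vehicle control cultures reached saturation at 30 °C; 1 = growth at the plate median or of vehicle wells; lower values mean less growth of the strain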
Details: S. cerevisiae deletion strains, growth OD

Measured: normalized growth

C=C[C@H]1CN2CC[C@H]1C[C@@H]2[C@@H](OC(=O)OCC)c1ccnc2ccc(OC)cc12
inactive: locus YAL013W, strain DEP1, stronger effect = lower value 1 | locus YAL021C, strain ccr4, stronger effect = lower value 0.93 | locus YAL026C, strain drs2, stronger effect = lower value 1.01 | locus YAL030W, strain snc1, stronger effect = lower value 0.989 | locus YBL061C, strain skt5, stronger effect = lower value 0.995 | locus YBR009C, strain hhf1, stronger effect = lower value 0.978 | locus YBR021W, strain FUR4, stronger effect = lower value 0.992 | locus YBR023C, strain chs3, stronger effect = lower value 0.997 | locus YBR171W, strain sec66, stronger effect = lower value 0.995 | locus YBR229C, strain ROT2, stronger effect = lower value 1 | locus YBR231C, strain swc5, stronger effect = lower value 1 | locus YBR279W, strain paf1, stronger effect = lower value 0.997 | locus YCL011C, strain gbp2, stronger effect = lower value 0.969 | locus YCL016C, strain dcc1, stronger effect = lower value 0.955 | locus YCL029C, strain bik1, stronger effect = lower value 1.02 | locus YCL061C, strain MRC1, stronger effect = lower value 0.979 | locus YCL069W, strain vba3, stronger effect = lower value 0.998 | locus YCR088W, strain abp1, stronger effect = lower value 0.999 | locus YDL005C, strain med2, stronger effect = lower value 0.978 | locus YDL035C, strain GPR1, stronger effect = lower value 0.981 | locus YDL040C, strain nat1, stronger effect = lower value 0.994 | locus YDL074C, strain BRE1, stronger effect = lower value 1.03 | locus YDL101C, strain DUN1, stronger effect = lower value 1.02 | locus YDL134C, strain PPH21, stronger effect = lower value 0.991 | locus YDL185W, strain tfp1, stronger effect = lower value 1.02 | locus YDL192W, strain arf1, stronger effect = lower value 1.01 | locus YDR001C, strain nth1, stronger effect = lower value 0.985 | locus YDR069C, strain doa4, stronger effect = lower value 0.979 | locus YDR101C, strain arx1, stronger effect = lower value 1 | locus YDR137W, strain rgp1, stronger effect = lower value 1.01 | locus YDR150W, strain NUM1, stronger effect = lower value 1.01 | locus YDR159W, strain sac3, stronger effect = lower value 1.03 | locus YDR162C, strain NBP2, stronger effect = lower value 1.02 | locus YDR195W, strain ref2 0.956 | locus YDR297W, strain sur2, stronger effect = lower value 1.01 | locus YDR318W, strain mcm21, stronger effect = lower value 1.01 | locus YDR334W, strain swr1, stronger effect = lower value 0.995 | locus YDR335W, strain msn5, stronger effect = lower value 0.983 | locus YDR388W, stronger effect = lower value 1.02 | locus YDR392W, strain spt3, stronger effect = lower value 0.879 | locus YDR502C, strain sam2, stronger effect = lower value 1.01 | locus YEL003W, strain gim4, stronger effect = lower value 0.999 | locus YEL037C, strain rad23, stronger effect = lower value 0.983 | locus YEL061C, strain CIN8 (second series), stronger effect = lower value 0.994 | locus YEL061C, strain CIN8, stronger effect = lower value 1.01 | locus YER015W, strain faa2, stronger effect = lower value 0.989 | locus YER016W, strain bim1, stronger effect = lower value 0.995 | locus YER110C, stronger effect = lower value 1.03 | locus YER111C, strain swi4, stronger effect = lower value 0.991 | locus YER155C, strain BEM2 (second series), stronger effect = lower value 1.01 | locus YER155C, strain BEM2, stronger effect = lower value 1 | locus YER167W, strain BCK2, stronger effect = lower value 0.997 | locus YFR010W, strain ubp6, stronger effect = lower value 1 | locus YGL078C, strain dbp3, stronger effect = lower value 1.01 | locus YGL086W, strain mad1, stronger effect = lower value 1.01 | locus YGL167C, strain pmr1, stronger effect = lower value 0.962 | locus YGL173C, strain kem1, stronger effect = lower value 1.01 | locus YGL227W, strain vid30, stronger effect = lower value 0.994 | locus YGL240W, strain doc1, stronger effect = lower value 1.01 | locus YGL248W, strain PDE1, stronger effect = lower value 1.03 | locus YGL253W, strain hxk2, stronger effect = lower value 1.04 | locus YGR135W, strain pre9, stronger effect = lower value 1.02 | locus YGR229C, strain SMI1, stronger effect = lower value 1.01 | locus YGR252W, strain gcn5, stronger effect = lower value 0.984 | locus YHR013C, strain ard1, stronger effect = lower value 0.951 | locus YHR027C, strain rpn1, stronger effect = lower value 0.983 | locus YHR030C, strain SLT2, stronger effect = lower value 1.01 and 1.08 | locus YHR079C, strain IRE1 (second series), stronger effect = lower value 1.03 | locus YHR079C, strain IRE1, stronger effect = lower value 1.03 | locus YHR094C, strain hxt1, stronger effect = lower value 1.02 | locus YHR129C, strain ARP1, stronger effect = lower value 1.01 | locus YHR142W, strain chs7, stronger effect = lower value 0.973 | locus YHR200W, strain rpn10, stronger effect = lower value 1.02 | locus YIL066C, strain RNR3, stronger effect = lower value 1.01 | locus YIL073C, strain SPO22, stronger effect = lower value 1.04 | locus YIL125W, strain kgd1, stronger effect = lower value 1.02 | locus YIR030C, strain dcg1, stronger effect = lower value 1.02 | locus YJL092W, strain hpr5, stronger effect = lower value 0.992 | locus YJL095W, strain BCK1 (second series), stronger effect = lower value 0.986 | locus YJL095W, strain BCK1, stronger effect = lower value 1.04 and 1.02 | locus YJL115W, strain asf1, stronger effect = lower value 0.966 | locus YJL129C, strain trk1, stronger effect = lower value 1.02 | locus YJL134W, strain LCB3, stronger effect = lower value 1.01 | locus YJL154C, strain vps35, stronger effect = lower value 0.986 | locus YJL164C, strain tpk1, stronger effect = lower value 0.966 | locus YJL166W, strain qcr8, stronger effect = lower value 1 | locus YJL168C, strain set2, stronger effect = lower value 1.03 | locus YJL187C, strain SWE1 (second series), stronger effect = lower value 1.03 | locus YJR043C, strain POL32, stronger effect = lower value 0.996 | locus YJR066W, strain TOR1, stronger effect = lower value 1 | locus YKL009W, strain mrt4, stronger effect = lower value 1.04 | locus YKL068W, stronger effect = lower value 1.02 | locus YKL085W, strain MDH1 (second series), stronger effect = lower value 1.01 | locus YKL085W, strain MDH1, stronger effect = lower value 1.01 | locus YKL160W, strain elf1, stronger effect = lower value 0.96 | locus YKL190W, strain CNB1, stronger effect = lower value 1.01 | locus YKR001C, strain vps1, stronger effect = lower value 1.01 | locus YKR026C, strain gcn3, stronger effect = lower value 0.998 | locus YKR091W, strain srl3, stronger effect = lower value 0.991 | locus YLL001W, strain dnm1, stronger effect = lower value 0.942 | locus YLL026W, stronger effect = lower value 0.985 | locus YLL041C, strain sdh2, stronger effect = lower value 0.976 | locus YLR027C, strain aat2, stronger effect = lower value 1.01 | locus YLR039C, strain RIC1, stronger effect = lower value 1.01 | locus YLR058C, strain SHM2, stronger effect = lower value 1.01 | locus YLR102C, strain apc9, stronger effect = lower value 1.02 | locus YLR113W, strain HOG1, stronger effect = lower value 1.01 | locus YLR221C, strain rsa3, stronger effect = lower value 1.04 | locus YLR258W, strain gsy2, stronger effect = lower value 0.973 | locus YLR262C, strain YPT6 (second series), stronger effect = lower value 1 | locus YLR262C, strain YPT6, stronger effect = lower value 1.05 | locus YLR268W, strain sec22, stronger effect = lower value 1.02 | locus YLR320W, strain mms22, stronger effect = lower value 1.07 | locus YLR330W, strain CHS5, stronger effect = lower value 1.01 | locus YLR342W, strain FKS1 (second series), stronger effect = lower value 0.998 | locus YLR342W, strain FKS1, stronger effect = lower value 0.995 | locus YLR357W, strain rsc2, stronger effect = lower value 0.962 | locus YLR370C, strain arc18, stronger effect = lower value 0.99 | locus YLR371W, strain rom2, stronger effect = lower value 1.02 | locus YLR384C, strain iki3, stronger effect = lower value 0.997 | locus YLR418C, strain cdc73, stronger effect = lower value 1.02 | locus YML016C, strain PPZ1, stronger effect = lower value 1.01 | locus YML032C, strain rad52, stronger effect = lower value 1.02 | locus YML120C, strain ndi1, stronger effect = lower value 0.973 | locus YML124C, strain tub3, stronger effect = lower value 1.02 | locus YMR058W, strain fet3, stronger effect = lower value 0.989 | locus YMR078C, strain ctf18, stronger effect = lower value 1.02 | locus YMR125W, strain sto1, stronger effect = lower value 0.963 | locus YMR129W, stronger effect = lower value 0.997 | locus YMR205C, strain PFK2, stronger effect = lower value 0.951 | locus YMR223W, strain ubp8, stronger effect = lower value 1.01 | locus YMR231W, strain pep5, stronger effect = lower value 1 | locus YMR263W, strain SAP30, stronger effect = lower value 1.03 | locus YMR307W, strain GAS1, stronger effect = lower value 0.905 | locus YNL067W, strain RPL9B, stronger effect = lower value 1.05 | locus YNL071W, strain lat1, stronger effect = lower value 0.997 | locus YNL183C, strain NPR1, stronger effect = lower value 0.986 | locus YNL209W, strain ssb2, stronger effect = lower value 0.983 | locus YNL233W, strain BNI4, stronger effect = lower value 1.03 | locus YNL248C, strain rpa49, stronger effect = lower value 1.02 | locus YNL250W, strain rad50, stronger effect = lower value 1.01 | locus YNL271C, strain bni1, stronger effect = lower value 1.04 | locus YNL298W, strain CLA4, stronger effect = lower value 1.03 | locus YNL307C, strain MCK1, stronger effect = lower value 1.02 | locus YNL322C, strain KRE1 (second series), stronger effect = lower value 0.988 | locus YNR049C, strain mso1, stronger effect = lower value 0.989 | locus YNR052C, strain pop2, stronger effect = lower value 1.02 | locus YOL006C, strain TOP1, stronger effect = lower value 1.14 | locus YOL012C, strain htz1 1.23 | locus YOL147C, strain pex11, stronger effect = lower value 1.02 | locus YOR001W, strain rrp6, stronger effect = lower value 1.01 | locus YOR061W, strain CKA2, stronger effect = lower value 1.02 | locus YOR069W, strain VPS5, stronger effect = lower value 1.01 | locus YOR070C, strain gyp1, stronger effect = lower value 1.03 | locus YOR080W, strain dia2, stronger effect = lower value 0.988 | locus YOR083W, strain WHI5, stronger effect = lower value 0.963 | locus YOR106W, strain vam3, stronger effect = lower value 0.934 | locus YOR136W, strain idh2, stronger effect = lower value 1.02 | locus YOR144C, strain elg1, stronger effect = lower value 1.02 | locus YOR184W, strain ser1, stronger effect = lower value 1.02 | locus YOR231W, strain MKK1, stronger effect = lower value 1.03 | locus YOR265W, strain rbl2, stronger effect = lower value 0.996 | locus YOR270C, strain vph1, stronger effect = lower value 1.07 | locus YOR290C, strain snf2, stronger effect = lower value 0.94 | locus YOR316C, strain cot1, stronger effect = lower value 1.02 | locus YPL051W, strain arl3, stronger effect = lower value 0.983 | locus YPL078C, strain atp4, stronger effect = lower value 0.946 | locus YPL106C, strain sse1, stronger effect = lower value 0.934 | locus YPL240C, strain hsp82, stronger effect = lower value 0.998 | locus YPL256C, strain CLN2, stronger effect = lower value 1.09 | locus YPR119W, strain clb2, stronger effect = lower value 1.01 | locus YPR141C, strain kar3, stronger effect = lower value 1.01 | locus YPR163C, strain tif3, stronger effect = lower value 1.03 | locus YPR167C, strain met16, stronger effect = lower value 1.02 | strain wtn01, stronger effect = lower value 1.04
